Screening data as filed in PubChem BioAssay.
FadD28 FP inh = inhibitors of Mycobacterium tuberculosis FadD28 bisubstrate binding. actives 0.22% (n = 360,000). AID 588549. inhibition, % at 12.5 µM. FadD28 bisubstrate probe binding, fluorescence polarization; in the data active = inhibition above about 8.5%, passing the limit was not always enough
BioA inh = inhibitors of Mycobacterium tuberculosis BioA enzyme. inhibition, % at 9.99 µM. purified M. tuberculosis BioA enzyme, plate reader. actives 0.096% (n = 360,000); in the data active = inhibition above about 40%
GDH-TPI counter-1 = counter-screen for M. tuberculosis FBA inhibitors: GDH-TPI coupled enzymes; GDH-TPI coupled enzyme counterscreen, NADH absorbance; inhibition, % at 4.8 µM; actives 1.2% (n = 360,000); AID 588335; in the data active = inhibition above about 30%;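 also: 0% = DMSO wells and 100% = wells lacking the enzyme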
Mtb FBA inh = inhibits M. tuberculosis FBA enzyme; P9WQA3; purified M. tuberculosis FBA, fluorescence read-out; inhibition, % at 1 µM; actives 2.3% (n = 360,000); AID 588726;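 also: 0% = vehicle and 100% = reference inhibitor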
Target sequence (P9WQA3 whole entry, looked up): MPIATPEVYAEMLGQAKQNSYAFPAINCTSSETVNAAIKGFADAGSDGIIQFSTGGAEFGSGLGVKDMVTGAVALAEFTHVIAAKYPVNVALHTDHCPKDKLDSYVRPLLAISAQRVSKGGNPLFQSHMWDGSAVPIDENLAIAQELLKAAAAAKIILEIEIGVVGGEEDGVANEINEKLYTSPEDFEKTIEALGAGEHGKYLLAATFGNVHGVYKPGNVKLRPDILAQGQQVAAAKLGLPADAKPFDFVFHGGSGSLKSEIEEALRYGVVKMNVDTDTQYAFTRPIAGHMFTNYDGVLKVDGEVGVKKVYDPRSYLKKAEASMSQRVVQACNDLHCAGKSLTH
Mtb hypoxia rep = inhibitors of hypoxia-regulated fluorescent reporter in Mycobacterium tuberculosis | M. tuberculosis hypoxia-regulated fluorescent reporter, fluorescence | actives 0.1% (n = 300,000) | AID 1159583 | fluorescence inhibition, % (concentration not given with the values); in the data active = fluorescence inhibition mostly above about 23%, no sharp cut-off; inactive = mostly below about 17%
Mtb FBA confirm = Mtb FBA inhibition, confirmed | actives 78% (n = 5,600) | AID 651616 | inhibition, % at 1 µM | purified M. tuberculosis FBA, fluorescence read-out | shares compounds with Mtb FBA inh;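 also: 0% = vehicle wells and 100% = reference inhibitor wells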
GDH-TPI counter-2 = inhibits GDH-TPI coupling enzymes, flagging Mtb FBA hits; shares compounds with Mtb FBA inh; actives 81% (n = 5,600); GDH-TPI coupled enzyme counterscreen, fluorescence; AID 652141; inhibition, % at 1 µM; in the data active = inhibition above about 10%
Numbers without * were called inactive; / = no result shown; + = active, no number. The list is not random: actives were taken first. Their share in the collection is about 2.9%. Rule as the data show it, unless noted: active = inhibition above about 27%; inactive = the rest.

SMILES	FadD28 FP inh	BioA inh	GDH-TPI counter-1	Mtb FBA inh	Mtb hypoxia rep	others
CCC(=NNC(=O)CCC(=O)NCc1ccccc1)c1ccc(O)cc1	/	/	/	/	6.9
Cn1c2ccccc2c(=O)c2cc(C#CC3(O)CCCCC3)ccc21	-0.7	-1.6	6.7	92.6*	8.1	Mtb FBA confirm=-5.2;GDH-TPI counter-2=-3.2
O=S1(=O)CCOCC(CC2CCCCC2)N1Cc1ccc(Cl)cc1 (stereo not drawn)	/	/	/	/	5.6
COc1ccc(-c2cc3ccc(OCC(C)=O)cc3oc2=O)cc1OC	-2.7	-0.3	17.3	1.3	-4.1
O=c1cc(-c2ccco2)oc2ccccc12	-2.4	0.9	28.1	85.5*	15.5	Mtb FBA confirm=7.4;GDH-TPI counter-2=1.5
CC1=CC(c2ccccc2)n2nc(NS(=O)(=O)c3ccc(C)cc3)nc2N1 (stereo not drawn)	-1.0	0.0	14.3	48.8*	7.2	Mtb FBA confirm=21.5;GDH-TPI counter-2=15.0*
CC(C)CC1C(=O)N2CCCC2[C@]2(O)O[C@](NC(=O)C3C=C4c5cccc6[nH]c(Br)c(c56)CC4N(C)C3)(C(C)C)C(=O)N12 (stereo partly drawn)	/	/	/	/	-4.4
Cc1cc(NC(=O)CCCS(=O)(=O)c2nc(-c3cccs3)cc(C(F)(F)F)n2)no1	-3.5	13.6	38.8*	52.3*	/	Mtb FBA confirm=67.7*;GDH-TPI counter-2=52.3*
CCOC(=O)Cc1cc(=O)n2[nH]c(C)c(-c3ccccc3)c2n1	-1.1	1.1	12.2	38.9*	/	Mtb FBA confirm=96.5*;GDH-TPI counter-2=77.4*
COc1cc(C=C2C(=O)ON=C2c2ccccc2)ccc1O	/	/	/	/	0.6
O=[N+]([O-])c1ccc(NN=Cc2cccs2)nc1	/	/	/	/	-1.1
CC(=O)OC(C)(C)C1Cc2cc3ccc(=O)oc3cc2O1 (stereo not drawn)	0.6	/	10.3	104.1*	-1.8	Mtb FBA confirm=0.3;GDH-TPI counter-2=-1.5
O=C(O)c1ccc(-c2nc(-c3ccccc3)c(-c3cccs3)[nH]2)cc1	1.2	/	-2.6	47.2*	1.6	Mtb FBA confirm=74.9*;GDH-TPI counter-2=54.5*
Cc1ccc(S(=O)(=O)N2CCN(CC(=O)NN=Cc3ccc(Br)s3)CC2)cc1	/	/	/	/	5.1
COc1ccc(-c2[nH]c(-c3cc(OC)c4c(c3)OCO4)nc2-c2ccccc2)cc1	-2.9	-0.2	15.1	61.5*	10.0	Mtb FBA confirm=+;GDH-TPI counter-2=+
Cc1nn(CCc2nn[nH]n2)c2nc(C(F)(F)F)cc(C(F)(F)F)c12	-1.5	-1.3	-10.5	39.2*	23.8	GDH-TPI counter-2=+
C[C@@H]1CN([C@H](C)CO)C(=O)c2cccc(NC(=O)C3CCOCC3)c2O[C@@H]1CN(C)Cc1ccc(-c2ccccc2)cc1	/	1.1	/	/	/
COc1ccc(NC(=O)Nc2ccc3c(c2)C(=O)N([C@@H](C)CO)C[C@H](C)[C@H](CN(C)S(=O)(=O)c2ccc(OC)cc2)O3)cc1	/	-3.6	/	/	/
CCCn1c(=N)c(S(=O)(=O)c2ccc(F)cc2)cc2c(=O)n3ccccc3nc21	-1.7	-0.9	4.5	23.0	-11.3
CCOc1ccc(NC(=O)c2cc3cc4ccc(OC)cc4nc3o2)cc1	-4.1	1.6	8.0	-0.4	4.4
CC(=O)c1sc(NN=Cc2c(O)ccc3ccccc23)nc1C	/	/	/	/	6.3
c1ccc2c(c1)CCC2=NNc1nc2ccccc2[nH]1	/	/	/	/	-14.4
COC(=O)c1cc(C)nc(N)c1C#N	-0.5	-1.9	2.6	107.7*	/	Mtb FBA confirm=127.8*;GDH-TPI counter-2=81.5*
Cc1cccn2c(=O)cc(COC(=O)C(C)Oc3ccccc3)nc12 (stereo not drawn)	-0.6	-3.1	4.1	3.9	0.3
O=C(Nc1nnc2n1CCS2)c1ccc(Br)o1	0.7	0.3	-7.6	104.6*	/	Mtb FBA confirm=127.4*;GDH-TPI counter-2=76.2*
SMILES	FadD28 FP inh	BioA inh	GDH-TPI counter-1	Mtb FBA inh	Mtb hypoxia rep	others
CS(=O)(=O)Nc1ccc2c(c1)[C@H]1C[C@@H](CC(=O)NCc3ccc(Oc4ccccc4)cc3)O[C@@H](CO)[C@H]1O2	/	-0.1	/	/	/
Cc1noc(C)c1NC(=O)Nc1ccc2c(c1)CC(=O)N([C@H](C)CO)C[C@H](C)[C@@H](CN(C)C)O2	/	5.5	/	/	/
COc1cc2[nH]c3c(=O)n(CCN4CCCCC4)cnc3c2cc1OC	-1.2	0.1	23.5	40.5*	/	Mtb FBA confirm=107.0*;GDH-TPI counter-2=92.4*
Cn1c(=O)c2cc(NC(=O)NCc3ccc(F)cc3)ccc2n1Cc1cccc(C(F)(F)F)c1	-1.1	-0.8	6.2	98.3*	/	Mtb FBA confirm=152.2*;GDH-TPI counter-2=139.1*
c1csc(C2Nc3ccccc3-c3nc4ccccc4n32)c1 (stereo not drawn)	-0.6	/	22.3	57.5*	8.0	Mtb FBA confirm=137.7*;GDH-TPI counter-2=97.0*
Cc1ccc(C)c(N(C(=O)c2snc(C(N)=O)c2N)C(C(=O)NCC2CCCO2)c2ccc(C)o2)c1 (stereo not drawn)	-5.0	/	2.2	37.1*	10.7	Mtb FBA confirm=53.7*;GDH-TPI counter-2=47.6*
O=c1[nH]c2cc3c(cc2cc1CN(CCN1CCOCC1)C(=S)NCC1CCCO1)OCO3 (stereo not drawn)	-1.9	-3.6	16.1	34.4*	-6.1	Mtb FBA confirm=124.4*;GDH-TPI counter-2=125.0*
O=C(C[C@@H]1CC[C@H](NS(=O)(=O)c2ccccc2)[C@H](CO)O1)N1CCc2ccccc2C1	/	-0.9	/	/	/
NC(N)=NN=Cc1ccc(OCc2ccc(Cl)cc2Cl)cc1	/	/	/	/	20.8
N#Cc1ccc2c(c1)nnn2-c1ccccc1	0.2	0.1	-3.0	3.8	12.3
COc1ccc(-c2cc(C(F)F)n3ncc(C(=O)N4CCN(C(=O)c5ccco5)CC4)c3n2)cc1	-2.9	2.1	21.6	25.4	-9.1
Cc1ccc(-c2nc3ccccc3[nH]2)cn1	-5.3	-0.2	6.4	5.3	0.2
C[C@@H]1CCCCO[C@H](CN(C)C(=O)Nc2ccc3c(c2)OCO3)[C@@H](C)CN([C@H](C)CO)C(=O)c2cc(NS(=O)(=O)c3ccccc3)ccc2O1	/	-0.6	/	/	/
Cc1ccc(C(O)c2ncc(-c3cccc4ccccc34)[nH]2)c(C)c1 (stereo not drawn)	-5.2	-0.1	-3.1	38.9*	/	Mtb FBA confirm=+;GDH-TPI counter-2=+
Cc1cc(=O)oc2cc(OCC(=O)N3CC[C@@]4(O)CCCC[C@H]4C3)ccc12	1.5	0.0	23.5	24.5	/
CCN(CC)C(=O)c1c(-c2ccccc2)oc2ccc(OC)cc12	-4.5	/	-4.4	0.2	15.3
CN(C)c1ccc(CNC(=O)C2(C)Cc3c(-c4ccc5c(c4)OCO5)ccnc3O2)cc1 (stereo not drawn)	0.4	-2.0	10.1	6.3	/
CC(C)=CC(=O)O[C@@H]1Cc2cc3ccc(=O)oc3cc2OC1(C)C	0.7	1.9	18.7	34.1*	0.7	Mtb FBA confirm=+;GDH-TPI counter-2=+
COc1ccc2c(c1)cc(C(=O)N[C@@H](Cc1ccccc1)C(=O)O)n2C	-1.5	-1.8	0.7	91.7*	17.2	Mtb FBA confirm=121.3*;GDH-TPI counter-2=87.5*
C[C@@H]1CN([C@@H](C)CO)C(=O)Cc2cc(NS(=O)(=O)c3cn(C)cn3)ccc2O[C@H]1CN(C)C(=O)Nc1ccc(F)cc1	/	0.5	/	/	/
CCOC(=O)c1c(-c2ccc(C)cc2)cn2ccccc12	-2.0	0.7	11.9	88.8*	/	Mtb FBA confirm=106.2*;GDH-TPI counter-2=79.5*
CCC(=O)Nc1c(-c2ccc3ccccc3c2)nc2ccccn12	0.3	-6.2	15.4	50.2*	-19.9	Mtb FBA confirm=62.3*;GDH-TPI counter-2=75.3*
C[C@@H]1CN([C@@H](C)CO)C(=O)Cc2cc(NS(=O)(=O)c3ccccc3)ccc2O[C@@H]1CN(C)Cc1ccccc1	/	5.4	/	/	/
COc1ccc2c(c1)CC/C(=C\c1ccc(OC)c(Cn3nc(C)cc3C)c1)C2=O	-1.4	-0.4	27.3	-2.1	5.0
CN1c2cccc3cccc(c23)N(C)C1c1cccs1	0.8	/	12.7	-1.4	23.8
CCOC(=O)c1c(-c2ccc(F)cc2)cn2ccccc12	-2.0	-2.6	23.4	98.7*	/	Mtb FBA confirm=139.1*;GDH-TPI counter-2=100.4*
